Screening data from PubChem.
SMARCA2 act = SMARCA2 function activation, primary screen; AID 652017; activation, % at 9.1 µM; MG213 cells, MMTV-luciferase reporter, dexamethasone, overnight; actives 1% (n = 370,000); in the data active means activation above about 7.8%;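 further: 0% = vehicle wells and 100% = reference activator wells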
DAX1 inh-1 = blocks DAX1 repression of SF-1 activated StAR promoter; HEK293T StAR-luciferase reporter, SF-1/DAX-1 repression relief; inhibition, % at 6.8 µM; actives 1.1% (n = 370,000);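 active means inhibition above the mean over all tested compounds plus 3 SD, cut at about 3.6% in these data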;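 further: 0% = DAX-1 cells with DMSO and 100% = cells lacking DAX-1 with DMSO; higher inhibition means more luminescence from relief of DAX-1 repression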
DAX1 inh-2 = inhibits human nuclear receptor DAX1; HEK293 Gal4-DAX1 luciferase reporter, luminescence; inhibition, % at 6.75 µM; P51843; actives 0.99% (n = 340,000);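 active means inhibition above the mean over all tested compounds plus 3 SD, cut at about 4.2% in these data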;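 further: 0% = DAX1-transfected cells with DMSO and 100% = empty-vector control cells with DMSO; inhibition shows as a rise in luminescence from relieved DAX1 repression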
Target sequence (P51843 207-470 limits assumed): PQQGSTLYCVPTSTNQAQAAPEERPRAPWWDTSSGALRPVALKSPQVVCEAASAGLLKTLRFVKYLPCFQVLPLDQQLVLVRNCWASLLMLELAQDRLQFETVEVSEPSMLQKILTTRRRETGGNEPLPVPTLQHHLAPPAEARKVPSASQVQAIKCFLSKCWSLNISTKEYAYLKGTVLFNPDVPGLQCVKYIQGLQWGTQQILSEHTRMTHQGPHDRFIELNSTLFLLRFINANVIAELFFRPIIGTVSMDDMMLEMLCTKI
ssDAF-12 act = activators of S. stercoralis DAF-12 nuclear receptor; activation, % at 6.8 µM; actives 1% (n = 370,000); AID 652126; HEK293 ssDAF-12/GRIP1 lit1-tk-luc reporter, luminescence; % of 3 µM dafachronic acid response;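 active means activation above the mean over all tested compounds plus 3 SD, cut at about 0.9% in these data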;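 further: 0% = DMSO-only wells and 100% = 3 µM delta7-dafachronic acid wells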
hgDAF12 agonist = agonists of H. glycines DAF-12 nuclear receptor | HEK293 GAL4-hgDAF12 UAS-luciferase reporter, agonist luminescence; normalized to butyrate control | activation, % at 6.8 µM | actives 1.8% (n = 370,000) | AID 687014;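 active means activation above a cutoff set at the mean of all screened compounds plus 3 SD, cut at about 10% in these data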;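 further: 0% = DMSO wells and 100% = sodium butyrate wells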
hcDAF-12 act = activators of H. contortus DAF-12 nuclear receptor | HEK293 hcDAF-12 lit1-tk-luc reporter, luminescence; 0% DMSO, 100% Δ7-dafachronic acid | activation, % at 6.8 µM | actives 1.4% (n = 370,000) | AID 652067;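 active means activation above the mean of all tested compounds plus 3 SD, cut at about 5.5% in these data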;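 further: 100% = response to 3 µM Δ7-dafachronic acid high control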
* marks the source's active call; other numbers are inactive results; . = no result given. The list is not random: actives were taken first. Their share in the collection is about 4.8%.

SMILES	SMARCA2 act	DAX1 inh-1	DAX1 inh-2	ssDAF-12 act	hgDAF12 agonist	hcDAF-12 act
O=C(c1ccccc1)c1ccc2ccccc2n1	1	0	2	-1	1	-2
Cc1cc(=O)n2nc(N3CCCC(C(=O)NCc4ccco4)C3)sc2n1 (configuration not stated)	0	1	1	-1	-2	-1
Cc1cc(=O)[nH]c(SCC(=O)NCCC2=CCCCC2)n1	-2	0	4.9*	-1	-2	-1
O=S(=O)(NCc1ccccc1)NCc1cccc(C(F)(F)F)c1	2	0	4.7*	-1	-2	-3
S=c1[nH]nc(-c2cc(-c3ccco3)[nH]n2)n1-c1ccccc1Cl	-2	0	2	0	1	-1
COc1ccc(NC(=O)COC(=O)CC2CCCCC2)cc1	0	-1	1	0	0	0
CCOC(=O)c1cc(C#N)c(Oc2ccccc2)nc1-c1ccccc1	-2	-2	0	-1	-3	-2
Cc1ccc(CCNC(=O)C2CCN(S(=O)(=O)N3CCC4(CC3)OCCO4)CC2)cc1	0	0	0	-2	1	6.0*
Cc1ccc(C(=O)C2=C(O)C(=O)N(Cc3cccnc3)C2c2cccc([N+](=O)[O-])c2)o1 (configuration not stated)	0	0	0	0	3	0
COc1ccc(C(=O)COC(=O)c2ccc(OC)c(OC)c2)cc1OC	-3	-1	0	-1	0	-2
Cc1[nH]c2ccccc2c1C(=O)COC(=O)c1ccc([N+](=O)[O-])s1	-1	0	-1	1.0*	1	4
COc1ccc(NC(=O)C(c2cc3c(cc2[N+](=O)[O-])OCO3)N(C)Cc2ccccc2)cc1 (configuration not stated)	-1	0	0	1	3	5.8*
CC(=O)Nc1ccc(OCc2ccc3c(c2)OCO3)cc1	5	1	4	0	12*	5
Cc1ccc(C(=O)NCCc2c[nH]c3ccccc23)s1	6	1	1	1.3*	10	1
Cc1ccc(C(=O)NCCCc2ccccc2)s1	2	1	3	0	10	6.2*
COCCc1ncc(CN2CCCCC2C(=O)Nc2ccc(Oc3ccccc3)nc2)cn1 (configuration not stated)	1	1	0	-1	2	-2
CCOC(=O)c1[nH]c2ccc(OC)cc2c1NC(=S)N1CCN(c2ccc(F)cc2)CC1	0	0	0	1	-1	1
Cc1ccc(C)c(NC(=O)C(=O)NCCCN2CCOCC2)c1	0	0	1	-1	11*	-1
Cc1ccc(NC(=O)/C=C/C(=O)O)c([N+](=O)[O-])c1	7.8*	0	2	-1	0	2
O=C(Nc1ccc(S(=O)(=O)Nc2ccc(Cl)cc2)cc1)C1CCCO1 (configuration not stated)	-1	-2	-2	-2	-5	-2
O=C1NC(=Nc2ccccc2)S/C1=C\c1ccccc1	0	0	3	1.0*	2	5
Nc1cc(N)nc(SCCOc2ccccc2F)n1	1	0	1	0	11*	2
Cc1cc(NC(=O)C(C)C)ncc1NC(=O)c1ccco1	-3	0	5.9*	-1	1	0
CCCc1c(C(=O)Nc2ccc(OC)cc2)cnn1-c1ccccc1	-2	0	6.3*	0	3	2
CC(=NN1CC(=O)NC1=O)c1ccc([N+](=O)[O-])o1	0	-3	-1	-2	-2	0
SMILES	SMARCA2 act	DAX1 inh-1	DAX1 inh-2	ssDAF-12 act	hgDAF12 agonist	hcDAF-12 act
COC(=O)c1cc(-c2ccc(OC)cc2)n[nH]1	4	0	2	-1	11*	0
CCCCN(C(=O)CSc1cc(C)c2ccccc2n1)c1c(N)n(Cc2ccccc2)c(=O)[nH]c1=O	-3	0	2	-2	2	1
O=[N+]([O-])c1ccc(-c2cn3ccccc3n2)cc1	7	2	.	0	7	2
O=C(CSCc1ccc(C(=O)O)cc1)Nc1ccccc1	2	0	5.1*	-1	-1	-1
CC1(C)CC(NCCC(c2ccccc2)c2ccco2)CCO1 (configuration not stated)	-4	1	8.2*	-2	1	2
Cc1cccn2c(=O)c3cc(C(=O)N4CCN(Cc5ccccc5)CC4)sc3nc12	-1	-1	-1	-1	2	4
CCCCc1ccc(NC(=O)C2CCCO2)cc1 (configuration not stated)	5	2	2	-1	11*	3
Cc1ccc(S(=O)(=O)N2CCCC2C(=O)OCc2ccccc2)cc1 (configuration not stated)	-2	0	-1	-1	2	-2
O=C(C=Cc1cccc(O)c1)c1ccccc1O	-2	0	0	-1	12*	3
O=C(c1ccco1)[C@@H]1[C@@H]2C(=O)N(c3ccc(F)cc3)C(=O)[C@@H]2C2c3ccccc3C=CN21 (some centres not stated)	1	0	.	0	3	5
COc1ccc(C2=NOC(C(=O)Nc3c(C)n(C)n(-c4ccccc4)c3=O)C2)cc1OC (configuration not stated)	-7	0	0	-2	-2	0
O=C(Nc1ccccc1C(=O)N1CCN(CCO)CC1)c1cccc([N+](=O)[O-])c1	-3	-2	-1	-1	-1	0
Cc1ccc(C)c(NC(=O)N2CCc3ccccc3C2)c1	3	3	1	-1	1	-1
COc1ccccc1CNC(=O)CN1C(=O)c2ccccc2S1(=O)=O	-5	0	4.5*	-1	1	3
COC(=O)[C@@H](NC(=O)NCc1ccccc1F)C(C)C	-2	0	-1	-2	0	1
COc1ccc(C2C(C(C)=O)=C(O)C(=O)N2c2ccc(C)cc2)cc1 (configuration not stated)	2	1	4.5*	0	4	0
Cc1ccc(-c2noc(COc3ccccc3C)n2)cc1	2	0	1	-1	2	-2
O=c1c2ccc(F)cc2nc2sc(Nc3ccc4c(c3)CCC4)nn12	.	.	.	0	11*	2
CN(C)c1ccc(C(=O)/C=C/c2ccc(Br)cc2)cc1	5	1	4	-2	4	3
CCOc1ccc(N(CC(=O)Nc2ccc(C)cc2)S(=O)(=O)c2c(C)noc2C)cc1	-2	0	3	-2	1	0
CN(C(=O)CCNC(=O)Cn1cnc2ccccc2c1=O)c1ccc(F)cc1	-2	0	4.8*	-1	3	-2
Cn1nc(C(=O)NCc2ccc(F)cc2)cc1C(=O)NCc1ccc(F)cc1	-2	2	0	-1	-4	-2
S=C(NCCc1ccccc1)NC1CCCCCC1	2	3	3	0	11*	3
CCCc1cc2c(=O)c(-c3ccccn3)c(C)oc2cc1O	-5	1	0	-1	1	0
O=[N+]([O-])C(=C1Nc2ccccc2N1)C(Cl)=C(Cl)Cl	1	0	1	0	4	3
